Reference: PubChem BioAssay (EPA / NIEHS)
Inconclusive results are not listed. Activity calls are given as the source filed them. How the source made its calls: active means hit-call score of the fitted dose curve at least 0.9, where 1 is the maximum; inconclusive means response in the unintended direction; inactive means score below 0.9.

Key:
[1] = ACEA_ER_AUC_viability: ACEA Biosciences xCELLigence Real-Time Cell Analysis on Estrogen Receptor Agonism for Viability (AID 2283782);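 further: continuous compound exposure with impedance area under curve over 80 h; hit means loss of impedance signal meaning reduced cell growth or viability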
In short: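 T-47D; phenol red-free RPMI1640 + 10% CS-FBS; 8 conc., 1:4 serial, max 100 uM final, ≤0.5% DMSO; n = 2; continuous exposure; impedance monitored to 80 h post-dose; AUC vs DMSO.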

[2] = test system: turtle Androgen Receptor (AR), gene 101947425; test: ATG_trAR_XSP1: Attagene TRANS-FACTORIAL Multi-Species (XSP1) HepG2 Assay for turtle Androgen Receptor (AR) (AID 2283786)
In short: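 HepG2 cells transiently transfected with a turtle AR–GAL4 chimera and GAL4-UAS reporter, co-treated with 3 nM 6-alpha-fluorotestosterone for partial stimulation. Reporter mRNA is quantified at 24 h by RT-PCR and capillary electrophoresis, gain-of-signal versus DMSO.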

[3] = target: GAL4 Transcription Factor (Internal Marker), GAL4 (gene 855828) (UniProt P04386); test: ATG_GAL4_XSP1: Attagene TRANS-FACTORIAL Multi-Species (XSP1) HepG2 Assay for GAL4 Transcription Factor (Internal Marker) (AID 2283789)
Chain of GAL4 Transcription Factor (Internal Marker), GAL4 (gene 855828) (P04386 whole entry, looked up, the tested form may be a part): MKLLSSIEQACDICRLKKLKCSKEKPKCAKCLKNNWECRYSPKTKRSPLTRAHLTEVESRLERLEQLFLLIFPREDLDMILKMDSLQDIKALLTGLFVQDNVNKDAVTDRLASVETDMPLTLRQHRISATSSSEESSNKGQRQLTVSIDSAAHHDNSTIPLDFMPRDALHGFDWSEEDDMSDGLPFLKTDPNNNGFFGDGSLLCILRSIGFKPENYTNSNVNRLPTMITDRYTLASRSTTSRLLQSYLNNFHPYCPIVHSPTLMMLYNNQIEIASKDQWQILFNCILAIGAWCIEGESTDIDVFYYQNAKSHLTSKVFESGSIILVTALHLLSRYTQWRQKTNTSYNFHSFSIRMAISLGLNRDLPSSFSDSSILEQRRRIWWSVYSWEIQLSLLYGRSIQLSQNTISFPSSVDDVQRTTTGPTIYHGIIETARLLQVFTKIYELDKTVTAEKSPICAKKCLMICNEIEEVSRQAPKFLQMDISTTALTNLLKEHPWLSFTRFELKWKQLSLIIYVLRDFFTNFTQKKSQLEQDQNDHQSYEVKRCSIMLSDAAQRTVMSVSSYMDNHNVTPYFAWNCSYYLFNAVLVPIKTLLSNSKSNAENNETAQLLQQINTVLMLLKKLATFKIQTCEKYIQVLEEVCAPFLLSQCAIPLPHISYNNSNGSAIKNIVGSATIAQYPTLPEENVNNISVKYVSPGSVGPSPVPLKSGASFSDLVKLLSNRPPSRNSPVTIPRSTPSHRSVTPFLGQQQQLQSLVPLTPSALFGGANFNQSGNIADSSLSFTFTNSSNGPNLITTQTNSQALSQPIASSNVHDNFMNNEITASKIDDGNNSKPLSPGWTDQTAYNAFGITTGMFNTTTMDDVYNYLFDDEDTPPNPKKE
Method: ATG_XSP1_multi-species_TRANS is a cell-based, multiplexed assay created by modifying the existing Attagene TRANS-FACTORIAL system to include a panel of nuclear receptors from some or all the following species: human (Homo sapiens), mouse (Mus musculus), frog (Xenopus laevis), zebrafish (Danio rerio), chicken (Gallus gallus), and turtle (Chrysemys picta). The ECOTOX-FACTORIAL format uses HepG2, a human liver cell line, with measurements taken at 24 hours after chemical dosing in a 24-well plate. Xsp1 included 3 nM 6-alpha-fluorotestosterone to partially stimulate the androgen receptor.ATG_GAL4_XSP1 is one of 29 assay components measured or calculated from the ATG_XSP1_multi-species_TRANS assay. It is designed to make measurements of mRNA induction, a form of inducible reporter, as detected with fluorescence intensity signals by Reverse transcription polymerase chain reaction (RT-PCR) and Capillary electrophoresis technology.This assay endpoint, ATG_GAL4_XSP1, was analyzed in the positive analysis fitting direction relative to DMSO as the negative control and baseline of activity. […] Furthermore, this assay endpoint can be referred to as a secondary readout, because this assay has produced multiple assay endpoints where this one serves a background control function. […]

[4] = ATG_M_06_XSP1: Attagene TRANS-FACTORIAL Multi-Species (XSP1) HepG2 Assay for M06 Transcription Factor (Internal Marker) (AID 2283790)
In short: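 Transfected HepG2 multi-reporter system treated 24 h in the presence of 3 nM 6-alpha-fluorotestosterone. The M06 internal marker transcript was quantified by RT-PCR with capillary electrophoresis as a background control, and gain of signal was scored versus DMSO.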

[5] = ATG_M_61_XSP1: Attagene TRANS-FACTORIAL Multi-Species (XSP1) HepG2 Assay for M61 Transcription Factor (Internal Marker) (AID 2283797)
In short: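 HepG2 cells transiently transfected with multiplexed GAL4-driven reporter units, dosed 24 h with 3 nM 6-alpha-fluorotestosterone present. Reporter mRNA quantified by RT-PCR, 6-FAM labelling, HpaI digestion and capillary electrophoresis; internal-marker background control, gain of signal versus DMSO.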

[6] = ATG_M_19_XSP1: Attagene TRANS-FACTORIAL Multi-Species (XSP1) HepG2 Assay for M19 Transcription Factor (Internal Marker) (AID 2283798)
In short: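 HepG2 cells transiently transfected with multiplexed GAL4-UAS reporter units, dosed 24 h with 3 nM 6-alpha-fluorotestosterone present for partial AR stimulation. Reporter mRNA measured by RT-PCR with capillary electrophoresis; gain-of-signal fitted relative to DMSO.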

[7] = ATG_M_32_XSP1: Attagene TRANS-FACTORIAL Multi-Species (XSP1) HepG2 Assay for M32 Transcription Factor (Internal Marker) (AID 2283799)
In short: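 HepG2 cells transiently transfected with multi-species TRANS reporter units, dosed 24 h with 3 nM 6-alpha-fluorotestosterone present. Internal-marker reporter mRNA quantified by RT-PCR and capillary electrophoresis; positive-direction fit versus DMSO.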

AR (gene 367) [8] = target: AR (gene 367) (UniProt P10275); test: ACEA_AR_agonist_80hr: ACEA Biosciences xCELLigence Real-Time Cell Analysis on Androgen Receptor Agonism for Proliferation (AID 2283783);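 further: hits increase impedance growth signal above DMSO baseline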
Chain of AR (gene 367) (P10275 whole entry, looked up): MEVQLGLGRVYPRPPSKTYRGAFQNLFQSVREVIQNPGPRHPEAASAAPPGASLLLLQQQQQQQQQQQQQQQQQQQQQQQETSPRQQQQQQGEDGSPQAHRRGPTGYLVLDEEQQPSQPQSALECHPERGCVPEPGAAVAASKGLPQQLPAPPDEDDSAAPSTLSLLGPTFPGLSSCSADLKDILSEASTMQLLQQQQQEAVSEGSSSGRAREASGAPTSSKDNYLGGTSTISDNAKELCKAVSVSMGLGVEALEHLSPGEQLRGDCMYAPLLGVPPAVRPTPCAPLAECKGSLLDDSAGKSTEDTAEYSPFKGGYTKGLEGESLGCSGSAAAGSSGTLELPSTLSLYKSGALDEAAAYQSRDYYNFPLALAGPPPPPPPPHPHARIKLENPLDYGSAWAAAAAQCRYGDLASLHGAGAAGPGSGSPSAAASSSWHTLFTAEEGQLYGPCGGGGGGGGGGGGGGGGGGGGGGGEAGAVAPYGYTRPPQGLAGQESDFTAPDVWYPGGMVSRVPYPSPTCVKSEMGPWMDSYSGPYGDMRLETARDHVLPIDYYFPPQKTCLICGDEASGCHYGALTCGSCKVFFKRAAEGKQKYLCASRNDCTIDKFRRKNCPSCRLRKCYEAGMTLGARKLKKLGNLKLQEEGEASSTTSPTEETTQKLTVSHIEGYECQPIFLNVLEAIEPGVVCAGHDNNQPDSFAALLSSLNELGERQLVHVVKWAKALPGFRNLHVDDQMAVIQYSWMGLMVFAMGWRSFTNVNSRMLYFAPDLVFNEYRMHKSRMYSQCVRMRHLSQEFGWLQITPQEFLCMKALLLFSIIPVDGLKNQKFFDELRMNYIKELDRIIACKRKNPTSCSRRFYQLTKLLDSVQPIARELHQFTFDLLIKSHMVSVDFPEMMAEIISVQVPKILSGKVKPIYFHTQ
In short: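 Androgen-driven proliferation in 22Rv1 cells is tracked as electrical impedance, taken 80 h after continuous exposure to compound (eight concentrations, 1:4 steps, maximum 100 uM final). Activity is fitted in the positive direction with DMSO as baseline.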

AR (gene 367) [9] = target: AR (gene 367) (UniProt P10275); test: ACEA_AR_antagonist_80hr: ACEA Biosciences xCELLigence Real-Time Cell Analysis on Androgen Receptor Antagonism for Proliferation (AID 2283787);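 further: 22Rv1 human prostate cancer cells with growth followed by electrical impedance; hits lower the impedance growth signal relative to DMSO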
In short: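 Growth-kinetic antagonist readout in 22Rv1 cells, taken 80 h after continuous compound exposure. Activity fitted as signal loss relative to DMSO negative control.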

[10] = STM_H9_NormalizedViability: Cytotoxicity Assessment at 120 hours in the Stemina devTOX quickPredict H9 human embryonic stem cell (hESC)-based Assay (AID 2283784)
In short: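 Chemicals are tested blinded on H9 human embryonic stem cells in the pluripotent state, with medium exchanged daily. After background correction, fluorescence from CellTiter-Fluor is scaled against 0.1% DMSO wells, and decreases are scored.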

With `Nc1c(Br)cc([N+](=O)[O-])cc1Br` as the compound, how does the outcome [1] read?
The outcome was “inactive”.

With `CCOC(OCC)OCC` as the compound, how does the outcome [1] read?
The outcome was “inactive”.

With `CC(O)C#CC(C)O` (centres undefined) as the compound, how does the AC50 [1] read?
Its AC50 is 26.7 µM (active).

Which outcome [2] does the source give for `O=C(c1ccccc1)c1ccc(O)cc1O` here?
The outcome was “inactive”.

And the outcome [3]?
Its outcome is “inactive”.

And the outcome [4]?
Its outcome is “inactive”.

What about the outcome [5] of the same compound?
The outcome was “inactive”.

What about the outcome [6] of the same compound?
The outcome was “inactive”.

What about the outcome [7] of the same compound?
The outcome was “inactive”.

Which AC50 [1] does the source give for `CCCCCCCCn1sc(Cl)c(Cl)c1=O` here?
The AC50 was 1.99 µM (active).

For `CO[Si](C)(CCC(F)(F)C(F)(F)C(F)(F)C(F)(F)C(F)(F)C(F)(F)F)OC`, which outcome [1] is on record?
The outcome was “inactive”.

With `FC(F)(F)C(F)(F)C(F)(F)C(F)(F)C(F)(F)C(F)(F)CC[Si](Cl)(Cl)Cl` as the compound, how does the outcome [1] read?
Its outcome is “inactive”.

Which AC50 (AR (gene 367) [8]) does the source give for `OCC1CCCO1` (centres undefined) here?
Its AC50 is 0.585 µM (active).

For `CCCCCCCC/C=C\CCCCCCCC(=O)OCC(O)CO` (centres undefined), which AC50 [1] is on record?
The AC50 was 50 µM (active).

And the AC50 (AR (gene 367) [8])?
The AC50 was 27.9 µM (active).

And the outcome (AR (gene 367) [9])?
The outcome was “inactive”.

Which AC50 [1] does the source give for `OCC(F)(F)C(F)(F)C(F)(F)C(F)(F)C(F)(F)C(F)(F)C(F)(F)C(F)(F)CO` here?
Its AC50 is 75 µM (active).

For `CCCCC(CC)COC(=O)c1ccc(N(C)C)cc1` (centres undefined), which AC50 [1] is on record?
Its AC50 is 87.8 µM (active).

What about the outcome [10] of the same compound?
Its outcome is “inactive”.

With `OCC(F)(F)C(F)(F)C(F)(F)CO` as the compound, how does the outcome [1] read?
Its outcome is “inactive”.

With `O=S(=O)(O)CCC(F)(F)C(F)(F)C(F)(F)C(F)(F)C(F)(F)C(F)(F)C(F)(F)C(F)(F)F` as the compound, how does the outcome [1] read?
Its outcome is “inactive”.

Which outcome [1] does the source give for `O=C1C=CC(=O)N1c1ccccc1` here?
Its outcome is “inactive”.

What about the outcome (AR (gene 367) [9]) of the same compound?
The outcome was “inactive”.

Which AC50 [1] does the source give for `CCCCCCCCCCCC(=O)Cl` here?
The AC50 was 79.8 µM (active).

Which results are given for `F[Si-2](F)(F)(F)(F)F`?
outcome (AR (gene 367) [8]): inactive; outcome (AR (gene 367) [9]): inactive

Which outcome [1] does the source give for `CCCCOC(=O)[C@H](C)O` here?
Its outcome is “inactive”.

For `OCCC(O)CO` (centres undefined), which outcome [1] is on record?
The outcome was “inactive”.

With `C[C@]12CC[C@H]3C(=CCc4cc(O)ccc43)[C@@H]1CCC2=O` as the compound, how does the outcome (AR (gene 367) [8]) read?
The outcome was “inactive”.

What about the AC50 (AR (gene 367) [9]) of the same compound?
The AC50 was 0.687 µM (active).

What about the outcome [4] of the same compound?
The outcome was “inactive”.

And the outcome [5]?
Its outcome is “inactive”.

With `O=C(c1ccccc1)c1ccc(Cl)cc1` as the compound, how does the AC50 [1] read?
The AC50 was 28.4 µM (active).

With `CCCCCCCCCCCCC[N+](C)(C)Cc1ccccc1` as the compound, how does the AC50 [1] read?
Its AC50 is 7.37 µM (active).

What about the AC50 (AR (gene 367) [9]) of the same compound?
Its AC50 is 4.67 µM (active).

For `COCCOCCC[Si](C)(O[Si](C)(C)C)O[Si](C)(C)C`, which AC50 [1] is on record?
The AC50 was 79.6 µM (active).

And the outcome (AR (gene 367) [8])?
Its outcome is “inactive”.

With `CCOCOCC` as the compound, how does the outcome [1] read?
The outcome was “inactive”.

With `O=S(=O)(Cl)C(F)(F)C(F)(F)C(F)(F)C(F)(F)C(F)(F)C(F)(F)C(F)(F)C(F)(F)F` as the compound, how does the outcome [1] read?
Its outcome is “inactive”.

Which outcome [1] does the source give for `Nc1cc([N+](=O)[O-])cc(Cl)c1O` here?
Its outcome is “inactive”.

For `CCCCCCCCCc1ccc(OCCO)cc1`, which AC50 [1] is on record?
The AC50 was 35.2 µM (active).

What about the AC50 (AR (gene 367) [9]) of the same compound?
The AC50 was 16.6 µM (active).

With `CC(=O)C=O` as the compound, how does the outcome [1] read?
Its outcome is “inactive”.

Which outcome [1] does the source give for `CN(N=O)C(=O)N[C@@H]1[C@@H](O)[C@H](O)[C@@H](CO)O[C@@H]1O` here?
The outcome was “inactive”.

With `CCCCCCCCCCCCCC[P+](CCCC)(CCCC)CCCC` as the compound, how does the AC50 [1] read?
Its AC50 is 1.73 µM (active).

And the outcome (AR (gene 367) [8])?
Its outcome is “inactive”.

What about the AC50 (AR (gene 367) [9]) of the same compound?
Its AC50 is 0.0436 µM (active).

Which results are given for `CCN=c1cc2oc3cc(NCC)c(C)cc3c(-c3ccccc3C(=O)OCC)c-2cc1C`?
AC50 [1]: 5.61 µM (active); outcome (AR (gene 367) [8]): inactive; AC50 [10]: 0.116 µM (active); AC50 (AR (gene 367) [9]): 0.0436 µM (active)

For `CSc1ccc(Cl)cc1`, which outcome [1] is on record?
Its outcome is “inactive”.

Which AC50 [1] does the source give for `Nc1cccnc1N` here?
The AC50 was 83.2 µM (active).

For `CCN=C1C=CC(=C(c2ccc(N(CC)CC)cc2)c2ccc(N(CC)CC)cc2)c2ccccc21`, which AC50 [1] is on record?
The AC50 was 5.37 µM (active).

What about the AC50 [10] of the same compound?
The AC50 was 0.165 µM (active).

What about the AC50 (AR (gene 367) [9]) of the same compound?
Its AC50 is 0.131 µM (active).

For `CO[Si](CCCOCC1CO1)(OC)OC` (centres undefined), which AC50 [1] is on record?
The AC50 was 76.8 µM (active).

With `Cc1cccc(C)n1` as the compound, how does the outcome [1] read?
The outcome was “inactive”.

With `O=C(Cl)C(F)(F)C(F)(F)C(F)(F)C(F)(F)C(F)(F)C(F)(F)F` as the compound, how does the outcome [1] read?
Its outcome is “inactive”.
